# 12-LOX inh – blocks human arachidonate 12S-lipoxygenase; Potency, µM (titrated, usually from 108 µM), for the others: at the top dose activity change, negative = inhibition, usual class: inhibitors; 580,000 compounds, 1.1% hits; P18054; purified 12hLO, xylenol orange hydroperoxide absorbance; also: % is scaled to controls: 0 for no effect and ±100 for the full control effect
# Target sequence (P18054 whole entry, looked up): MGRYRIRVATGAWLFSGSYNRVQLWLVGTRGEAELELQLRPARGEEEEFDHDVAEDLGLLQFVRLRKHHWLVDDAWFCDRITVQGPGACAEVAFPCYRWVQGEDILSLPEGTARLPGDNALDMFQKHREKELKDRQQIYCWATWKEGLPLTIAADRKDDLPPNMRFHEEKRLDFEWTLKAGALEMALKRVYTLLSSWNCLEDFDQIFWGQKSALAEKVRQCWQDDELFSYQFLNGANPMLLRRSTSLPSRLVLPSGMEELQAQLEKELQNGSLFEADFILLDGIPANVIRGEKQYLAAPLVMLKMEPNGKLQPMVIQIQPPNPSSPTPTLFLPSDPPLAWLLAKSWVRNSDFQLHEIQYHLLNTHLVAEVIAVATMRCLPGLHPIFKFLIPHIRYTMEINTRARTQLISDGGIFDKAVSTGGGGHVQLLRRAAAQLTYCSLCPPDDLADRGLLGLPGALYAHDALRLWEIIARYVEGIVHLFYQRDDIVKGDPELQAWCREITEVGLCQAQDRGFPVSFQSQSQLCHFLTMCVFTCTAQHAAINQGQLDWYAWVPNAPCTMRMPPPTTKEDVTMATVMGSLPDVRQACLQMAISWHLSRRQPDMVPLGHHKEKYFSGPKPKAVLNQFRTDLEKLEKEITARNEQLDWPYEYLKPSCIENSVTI
#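 Purified human 12hLO (150 nM final) in 25 mM Hepes, 0.01% Triton X-100, pH 7.0 was preincubated 15 min at room temperature with compound. Then 40 uM arachidonic acid was added, 30 min. Hydroperoxide was read by Fe-XO absorbance ratio 573/405 nm.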
# KB-3-1 cytotox – kills parental KB-3-1 adenocarcinoma cells; KB-3-1 viability, CellTiter-Glo ATP luminescence, 72 h; Potency, µM (series often up to 46.1 µM), most hits filed as cytotoxic; 400,000 compounds, 1.4% hits; AID 1347075; also: % is scaled to controls: 0 for no effect and ±100 for the full control effect; nearly all actives have a fitted effect of over 60% in size
#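 72 h, 37 °C compound treatment of KB-3-1 parental cells; CellTiter-Glo added, 10 min, luminescence read. Data corrected against DMSO-only plates and normalized before curve fitting.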
# SW480 rereplic – inducers of DNA re-replication in SW480 colon cancer cells | SW480 DNA re-replication, Hoechst DNA content imaging, 48 h | Potency, µM (doses to about 46.1 µM), without a hit: at the highest dose re-replication activation, actives largely listed as activators | 340,000 compounds, 1.8% hits | AID 624297; also: % of control where 0% means no effect; nearly all actives have a fitted effect of over 55% in size
#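 Cells (250 per well) received 23 nL compound or DMSO by pin tool and were kept 48 hr at 37 C, 5% CO2. Nuclei were then stained with Hoechst for 40 min and scanned for DNA content.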
# KB-V1 MDR tox – KB-V1 MDR subline cytotoxicity. KB-V1 MDR cells viability, CellTiter-Glo, 72 h. Potency, µM (doses to about 46.1 µM), most hits filed as cytotoxic. 400,000 compounds, 3.4% hits; also: % is scaled to controls: 0 for no effect and ±100 for the full control effect; nearly all actives have a fitted effect of over 60% in size
#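 Cytotoxicity via CellTiter-Glo luminescence after 72 h compound exposure at 37 degrees C. Cells: drug-selected KB-V1 line, DMEM phenol-red free plus 10% FBS. Compounds tested at multiple concentrations; normalized data fitted to concentration-effect curves.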
# MCF10A rerep – induces DNA re-replication in MCF 10a normal breast cells. MCF 10A DNA re-replication, Hoechst nuclear intensity, 48 h. Potency, µM (top dose mostly 46.1 µM), without a hit: top-dose activity, positive = re-replication, hits mostly activators. 350,000 compounds, 2.9% hits; also: % of control where 0% means no effect; nearly all actives have a fitted effect of over 50% in size
# PINK1 modulator – changes PINK1 expression | PINK1 immunofluorescence, high-content cytometry, 24 h | Potency, µM (doses to about 76.6 µM), without a hit: at the top dose activation (PINK1 increase), hits mostly activators | 410,000 compounds, 0.2% hits | AID 624263; active = well fitted activation curve with a large enough effect; inconclusive = small, poorly fitted or top-dose-only effect; cell line not stated here; also: % of control where 0% means no effect; nearly all actives have a fitted effect of over 65% in size
#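 Stable cell line treated 24 h with compounds at 5 concentrations (CCCP controls), then fixed and immunostained for PINK1 plus nuclear and cell stains; PINK1 immunofluorescence quantified by laser-scanning microplate cytometry.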
# * marks the source's active call; other numbers are inactive results; i = inactive; ? = inconclusive; . = no result shown; [ ] = remark or other dose. This is a sample that favours compounds with a hit; in the whole collection about 5.8% have one here. Unless noted, calls follow the shape of the dose curve; as a rule, active = well fitted curve in the direction sought with a large enough effect; inconclusive = small, poorly fitted or top-dose-only effect, or another doubt; inactive = no such curve, though single readings can be large; an effect the other way counts as inactive or inconclusive. Potency is read from the fitted curve at half-maximal effect.
SMILES,12-LOX inh,KB-3-1 cytotox,SW480 rereplic,KB-V1 MDR tox,MCF10A rerep,PINK1 modulator
O=C(CSc1nnc(-c2ccco2)n1Cc1ccccc1)NCc1ccccc1,8.4%,i,-3.8%,i,6.1%,-0.6%
CCN(CC)S(=O)(=O)c1cc(NC(=O)C(C)N(C)CC(=O)Nc2c(C)cccc2C)ccc1C (stereo unspecified),0.4%,?,27.9%,5.17µM*,24.3%,0.4%
CC[N+]1=C(C)C(C)(C)c2cc(C)ccc21,?,?,1.3%,i,?,22.4µM*
CNC(=O)/C=C/c1cccc([N+](=O)[O-])c1,-29.6%,.,.,.,.,.
COc1cc(/C=N/NC(N)=S)ccc1OCc1ccc(C)cc1,44.7µM*,i,?,i,?,0.6%
CCC(=O)NC(c1ccccc1OC)c1ccc2cccnc2c1O (stereo unspecified),.,10.3µM*,1.8%,?,6.9%,1.6%[38.3 µM]
COc1ccccc1NS(=O)(=O)c1cc(NC(=S)NCCN2CCOCC2)ccc1N1CCOCC1,50.1µM*,i,-3.6%,i,-0.5%,0.2%
COc1ccc2oc(C(=O)OCC(=O)N3CCCCC3C)c(C)c2c1 (stereo unspecified),4.1%,i,-4.2%,20.6µM*,1.0%,0.9%
CC(C)n1ccc2c(NC(=O)C[C@H]3NC(=O)c4ccccc4NC3=O)cccc21,2.7%,.,.,.,.,.
CCOC(=O)c1ccc(NC(=O)CS(=O)(=O)Cc2nc(-c3ccccc3C)oc2C)cc1,18.2%,.,.,.,.,.
CSc1nnc(NC(=O)c2nc(S(=O)(=O)Cc3cccc(C)c3)ncc2Cl)s1,-3.6%,16.4µM*,21.1%,?,2.06µM*,-2.0%
COc1nccnc1NS(=O)(=O)c1ccc(NC(=S)NC(=O)c2ccccc2)cc1,35.5µM*,i,.,?,-5.5%,0.7%
CC1Oc2ccccc2C=C1/C=N/Nc1ccc(C(=O)O)cc1 (stereo unspecified),6.0%,i,7.31µM*,i,23.1µM*,1.7%
C[C@@]12C(=O)Nc3ccc(F)cc3C(=O)N1[C@H]1c3cc(Cl)ccc3OC[C@@H]1[C@@H]2c1ccccc1,?,?,20.6µM*,i,18.4µM*,2.1%
O=C(NCC1CCCO1)C1c2ccccc2C(=O)N1C1CCCCCCC1 (stereo unspecified),0.0%,i,9.5%,7.31µM*,17.5%,0.7%
CC1(C)Cc2nc3oc4c(=O)n(CC(=O)Nc5cccc(Cl)c5)cnc4c3cc2CO1,-15.6%,i,18.4µM*,i,12.2%,5.2%
Cc1ccccc1-c1nn2c(COc3ccc(F)cc3)nnc2s1,5.7%,.,.,.,.,.
C[C@H]1[C@@H]2[C@@H](O)C([C@H](C)C(=O)NCc3cccs3)CC[C@@]2(C)CC[C@@H]1NC(=O)c1cnccn1 (stereo partly specified),47.3%,.,.,.,.,.
COc1ccc(CNC(=O)CCC(=O)Nc2nnc(CC(C)C)s2)cc1,11.8%,i,2.91µM*,i,0.0%,3.5%
CCN(Cc1ccc(Cl)s1)C(=O)Cn1nnc(-c2cccc(C(F)(F)F)c2)n1,43.6%,.,.,.,.,.
COc1ccc(-c2cc(C(F)(F)F)nc(N3CCCCC3)n2)cc1OC,-22.4%,i,9.1%,?,?,13.4%
CN(C)C(=O)C(Sc1nc2ccccc2o1)c1ccccc1 (stereo unspecified),2.2%,.,.,.,.,.
COc1ccc(Cl)cc1NC(=O)C(C)Sc1nnc(C2CC2)n1C1CC1 (stereo unspecified),-2.3%,i,-3.2%,18.4µM*,1.8%,-0.7%
c1ccc(COn2nnc3ccccc32)c(COn2nnc3ccccc32)c1,-16.3%,i,-6.8%,16.4µM*,?,1.3%[38.3 µM]
OC(CNC1CCCC1)COc1ccccc1Br (stereo unspecified),?,i,6.1%,i,7.9%,5.8%
CCc1ccc2c(CN3CCc4cc(OC)c(OC)cc4C3)cc(=O)oc2c1,?,i,-0.1%,i,9.6%,0.8%
O=C(C1CCCCC1)N1CCC2(CC1)CC(N(Cc1ccc(F)cc1)C1CC1)CCO2 (stereo unspecified),31.9%,.,.,.,.,.
CC(C)c1nn2c(=O)cc(COC(=O)COc3ccccc3Cl)nc2s1,-14.2%,.,.,.,.,.
Cc1ccc(Cl)cc1N1CCN(C(=O)COc2ccc3c(c2)CCC3)CC1,-27.0%,?,20.5%,i,13µM*,5.0%

# Bioassay records (PubChem BioAssay)
